# Rows were chosen to be rich in hits. Some 12% of all compounds tested hit in one or more screens of this group.
# Sfp PPTase inh: Sfp phosphopantetheinyl transferase inhibition; 310,000 tested, 3.5% active; Q9F4F7; Biochemical Sfp PPTase activity, qHTS; AID 1490; Potency, µM, inactives show largest response in the series, negative = inhibition, hits mostly inhibitors;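 note: the enzyme is Sfp with the accession as filed and its product quenches rhodamine fluorescence; 0% = enzyme reaction without inhibitor and -100% = no enzyme wells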
#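 Reaction rates are the 30-min fluorescence difference (ex 525, em 598 nm) in wells containing 15 nM Sfp, 5 uM rhodamine-CoA and 12.5 uM BHQ-2-YbbR at pH 7.6 with 10 mM MgCl2.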
# BAZ2B inh: inhibitors of human BAZ2B bromodomain | Q9UIF8 | AlphaScreen BAZ2B-H3K14Ac peptide displacement | Potency, µM (highest dose often 114 µM), for the others: at the highest dose activity change, negative = inhibition, actives largely listed as inhibitors | 360,000 tested, 4.4% active; note: % is set by controls: 0 for no effect and ±100 for the full control effect; nearly all actives have a fitted effect of over 60% in size
#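 Multi-concentration screen (max 110 uM) measuring displacement of acetylated histone H3 peptide from BAZ2B by AlphaScreen, using 50 nM protein, 50 nM peptide and 10 ug/mL streptavidin donor plus Ni-chelate acceptor beads.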
# HP1b binding inh: inhibitors of HP1-beta chromodomain binding to methylated histone tails | P83916 | AlphaScreen HP1-beta / biotin-H3K9me3 peptide binding | Potency, µM (highest dose often 114 µM), for the others: top-dose activity change, negative = inhibition, actives largely listed as inhibitors | 390,000 tested, 0.56% active | AID 540317; note: nearly all actives have a fitted effect of over 70% in size
# Target sequence (P83916 whole entry, looked up): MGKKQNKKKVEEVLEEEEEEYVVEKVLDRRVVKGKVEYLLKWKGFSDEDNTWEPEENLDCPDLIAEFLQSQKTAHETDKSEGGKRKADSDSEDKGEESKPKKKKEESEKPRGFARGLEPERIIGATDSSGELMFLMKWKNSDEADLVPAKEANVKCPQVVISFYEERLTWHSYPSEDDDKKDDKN
#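 HP1-beta protein (50 nM final) preincubated 30 min at room temperature with biotinylated H3(1-18)K9me3 peptide (50 nM) in PBS pH 7.4, 0.01% Tween-20, then compound added for 30 min. AlphaScreen streptavidin donor/nickel chelate acceptor beads (10 ug/mL final), 30 min dark, luminescence read.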
# PLK1 PBD inh: inhibitors of human PLK1 polo-box domain binding; P53350; Plk1 PBD binding of FITC phosphopeptide, fluorescence polarization; Potency, µM, for the others: max response, negative = inhibition, usual class: inhibitors; 360,000 tested, 2.8% active; AID 720504; note: series mostly up to about 57 µM; % is set by controls: 0 for no effect and ±100 for the full control effect; nearly all actives have a fitted effect of over 65% in size
# JMJD2A Tudor inh: JMJD2A Tudor domain (human) inhibition; O75164; AlphaScreen JMJD2A-Tudor / H3K4me3 peptide binding; Potency, µM (highest dose often 114 µM), without a hit: at the highest dose activity change, negative = inhibition, usual class: inhibitors; 390,000 tested, 4.4% active; note: % is set by controls: 0 for no effect and ±100 for the full control effect; nearly all actives have a fitted effect of over 50% in size
# G9a inh: inhibitors of human histone lysine methyltransferase G9a | Q96KQ7 | G9a H3K9 monomethylation, AlphaScreen, 2 h | Potency, µM (titrated, usually from 102 µM), for the others: at the top dose activity, negative = inhibition, actives largely listed as inhibitors | 350,000 tested, 8.8% active; note: % is set by controls: 0 for no effect and ±100 for the full control effect; nearly all actives have a fitted effect of over 75% in size
# Target sequence (Q96KQ7 913-1193 limits assumed): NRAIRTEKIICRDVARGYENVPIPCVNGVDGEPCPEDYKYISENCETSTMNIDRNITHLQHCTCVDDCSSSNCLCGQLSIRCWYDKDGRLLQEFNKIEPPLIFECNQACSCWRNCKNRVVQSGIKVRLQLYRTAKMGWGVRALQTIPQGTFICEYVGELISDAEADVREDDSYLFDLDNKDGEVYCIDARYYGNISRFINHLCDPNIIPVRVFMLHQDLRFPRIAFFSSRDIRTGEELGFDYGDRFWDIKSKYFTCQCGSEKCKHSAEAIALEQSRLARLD
#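 Enzyme 20 nM + cpd, 15 min RT; add b-H3K9 pep 500 nM / SAM 20 uM; 2 h RT; anti-H3K9me1 Ab 0.5 ug/mL + SA donor / anti-rabbit acceptor beads 20 ug/mL each, 10 min; AlphaScreen read.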
# Numbers without * were called inactive; ? = inconclusive; . = no result given; [ ] = another dose, or the depositor's remark. Calls come from the whole dose curve; as a rule, active = well fitted curve in the direction sought with a large enough effect; inconclusive = small, poorly fitted or top-dose-only effect, or another doubt; inactive = no such curve, though single readings can be large; an effect the other way counts as inactive or inconclusive. Potency is the fitted concentration of half-maximal effect.
SMILES,Sfp PPTase inh,BAZ2B inh,HP1b binding inh,PLK1 PBD inh,JMJD2A Tudor inh,G9a inh
CCC(=O)Nc1ccc2c(c1)ncn2CCc1ccccc1,25%,2%,26%,-3%,-10%,3%[2.33 µM]
COc1ccc2nc(N(Cc3ccccc3)C(=O)CCNC(C)=O)sc2c1,6%,-34%,21%,3%,-10%,32µM*
Cn1cccc1Cc1nnc(SCC(=O)N2CCc3ccccc32)n1-c1ccc(F)cc1,-4%,-11%,?,?,-20%,-7%
C=CCn1c(C(CCCC)CC(O)COCC(C)C)n[nH]c1=S (centres undefined),?,-24%,48%,-15%,40µM*,32µM*
CN1CCCN(C(c2ccccc2)c2ccc(Cl)cc2)CC1 (centres undefined),-20%,?,20%,5%,79µM*,?
O=S(=O)(NC(=S)c1ccccc1)c1ccc(F)cc1,-3%,-7%,-5%,?,-18%,79µM*
CCOc1cc(/C=C2\C(=O)N(c3cccc(C(F)(F)F)c3)C(=O)c3ccccc32)ccc1O,-3%,?,?,?,?,?
Cc1ccc(C(=O)/C=C/C(=O)O)cc1,13µM*,11%,10%,?,-14%,10µM*
O=C(/C(=N/N=C/c1ccc(O)c(O)c1O)c1ccccc1)c1ccccc1,-96%,32µM*,?,7.5µM*,35µM*,1.1µM*
CC(C)(NC(=O)c1cc(Cl)c2ccccc2c1O)C(=O)O,17%,-21%,30%,-13%,-15%,32µM*
Cc1oc2cc(O)ccc2c(=O)c1Oc1ccccc1,0%,4%,-3%,3µM*,?,.
CC(=O)N1CCc2c(sc3c2c(=O)n(-c2ccccc2Cl)c(=O)n3Cc2cccc(C)c2)C1,.,-31%,4%,.,-31%,-31%[59 µM]
CCNS(=O)(=O)c1ccc(C(=O)OCc2cc(=O)oc3cc(OC)ccc23)cc1,2%,-14%,-6%,-6%,-20%,?
CCCCN1CC(=O)N2[C@@H]3c4cc(OC)ccc4OC[C@@H]3[C@H](C(=O)OCC)[C@]2(C)C1=O,.,.,18%,24µM*,?,.
O=C(C1CCC(CNc2nc(=S)[nH]c3ccccc23)CC1)N1CCN(c2ccc(F)cc2)CC1 (centres undefined),27%,-23%,-5%,21µM*,?,?
N#Cc1c(-c2cccs2)cc(-c2cccs2)[nH]c1=O,-30%,-1%,20%,-8%,-3%,8%
CN1CCN(C2=Cc3ccccc3Sc3cc(F)ccc32)CC1,-11%,?,-2%,1%,-34%,?
C=CCc1cccc2cc(C(=O)NCCOC)c(=O)oc12,22%,-14%,1%,7%,-10%,18%
CC(=O)NCc1ccc(C(=O)CSc2nnc(C3CC3)n2C2CC2)cc1,.,-4%,1%,-24%,22µM*,?
CSCC[C@H](NC(=O)[C@@H]1CSC2c3ccccc3C(=O)N21)C(=O)NCc1ccco1 (some centres undefined),-9%,-27%,35%,-9%,-11%,15%
CCOc1cc(/C=C2\SC(=O)N=C2N)ccc1O,-1%,4%,23%,35%,-13%,-20%[59 µM]
CCOc1ccc(Br)cc1S(=O)(=O)NCC(c1ccc(OC)cc1)N1CCOCC1 (centres undefined),.,.,17%,0%,-16%,.
CCOC(=O)C1=C(CSc2nc(-c3ccncc3)ccc2C#N)OC(N)=C(C#N)C1c1ccc(OC)cc1 (centres undefined),?,?,8%,0%,?,40µM*
Cc1sc2nc(SCC(=O)Nc3ccc(Cl)c(C(=O)O)c3)[nH]c(=O)c2c1C,.,.,20%[57 µM],-26%,-19%,.
Cn1c(=O)cc(SCC(=O)N2CCN(C3CCCCC3)CC2)c2ccccc21,.,.,3%,0%,-20%,.
Cc1nc(CCNC(=O)CC2C(=O)NCCN2Cc2ccc(F)cc2)sc1C (centres undefined),32µM*,-2%,25%,-16%,-16%,56µM*
CCN(CC)c1cc(C)c2cc(NC(=O)c3ccc(Br)o3)ccc2n1,?,?,-26%,-2%,?,56µM*
CCCOc1ccc(/C=C2/C(=O)ON=C2C)cc1Cl,50µM*,-10%,17%,1.1µM*,6%,28µM*
Cc1c2ccncc2cc2c1[nH]c1ccccc12,.,.,42%[57 µM],1%,12%,.

# Source: PubChem (National Center for Advancing Translational Sciences (NCATS))
